Consider 1 compound from ChEMBL document CHEMBL1961873, “Compounds: GSK PKIS; Assays: Nanosyn kinase panel” (2012).

The target in experiment [1] is Protein kinase C gamma type (Homo sapiens) (UniProt P05129). The settings on record: at 1 µM.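 Further: each value is an averaged percent inhibition of the enzyme.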
Experiment [2] addresses T1, Protein kinase C iota type (Homo sapiens) (UniProt P41743).
T1 sequence (whole entry): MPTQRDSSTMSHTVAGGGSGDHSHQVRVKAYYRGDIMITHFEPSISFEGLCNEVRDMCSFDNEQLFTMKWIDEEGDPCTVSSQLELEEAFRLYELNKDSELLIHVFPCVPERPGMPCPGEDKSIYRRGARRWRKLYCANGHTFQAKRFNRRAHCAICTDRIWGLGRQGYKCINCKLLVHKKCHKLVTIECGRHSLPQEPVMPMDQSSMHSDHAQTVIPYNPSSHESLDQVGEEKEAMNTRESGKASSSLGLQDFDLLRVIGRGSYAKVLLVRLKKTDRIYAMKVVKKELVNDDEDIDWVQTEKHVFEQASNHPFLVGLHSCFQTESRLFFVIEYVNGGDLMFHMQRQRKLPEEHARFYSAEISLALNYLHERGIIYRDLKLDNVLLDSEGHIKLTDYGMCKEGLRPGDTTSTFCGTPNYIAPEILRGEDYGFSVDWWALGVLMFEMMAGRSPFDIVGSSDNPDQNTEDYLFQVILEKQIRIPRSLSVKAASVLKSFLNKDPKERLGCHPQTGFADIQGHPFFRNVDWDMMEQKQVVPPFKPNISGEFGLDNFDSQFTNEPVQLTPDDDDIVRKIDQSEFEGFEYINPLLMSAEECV
The conditions noted are these: at 0.1 µM.

For experiment [3], the target named is T1, Protein kinase C iota type (Homo sapiens). The settings on record: at 1 µM.
In experiment [4] the target is Protein kinase C theta type (Homo sapiens) (UniProt Q04759). The settings on record: at 0.1 µM.
Experiment [5] has the same target. The conditions noted are these: at 1 µM.
For experiment [6], the target named is Protein kinase C beta type (Homo sapiens) (UniProt P05771). The conditions noted are these: at 0.1 µM.
Experiment [7] shares this target. The conditions noted are these: at 1 µM.
Experiment [8] has as its target T2, Serine/threonine-protein kinase D1 (Homo sapiens) (UniProt Q15139).
T2 sequence (whole entry): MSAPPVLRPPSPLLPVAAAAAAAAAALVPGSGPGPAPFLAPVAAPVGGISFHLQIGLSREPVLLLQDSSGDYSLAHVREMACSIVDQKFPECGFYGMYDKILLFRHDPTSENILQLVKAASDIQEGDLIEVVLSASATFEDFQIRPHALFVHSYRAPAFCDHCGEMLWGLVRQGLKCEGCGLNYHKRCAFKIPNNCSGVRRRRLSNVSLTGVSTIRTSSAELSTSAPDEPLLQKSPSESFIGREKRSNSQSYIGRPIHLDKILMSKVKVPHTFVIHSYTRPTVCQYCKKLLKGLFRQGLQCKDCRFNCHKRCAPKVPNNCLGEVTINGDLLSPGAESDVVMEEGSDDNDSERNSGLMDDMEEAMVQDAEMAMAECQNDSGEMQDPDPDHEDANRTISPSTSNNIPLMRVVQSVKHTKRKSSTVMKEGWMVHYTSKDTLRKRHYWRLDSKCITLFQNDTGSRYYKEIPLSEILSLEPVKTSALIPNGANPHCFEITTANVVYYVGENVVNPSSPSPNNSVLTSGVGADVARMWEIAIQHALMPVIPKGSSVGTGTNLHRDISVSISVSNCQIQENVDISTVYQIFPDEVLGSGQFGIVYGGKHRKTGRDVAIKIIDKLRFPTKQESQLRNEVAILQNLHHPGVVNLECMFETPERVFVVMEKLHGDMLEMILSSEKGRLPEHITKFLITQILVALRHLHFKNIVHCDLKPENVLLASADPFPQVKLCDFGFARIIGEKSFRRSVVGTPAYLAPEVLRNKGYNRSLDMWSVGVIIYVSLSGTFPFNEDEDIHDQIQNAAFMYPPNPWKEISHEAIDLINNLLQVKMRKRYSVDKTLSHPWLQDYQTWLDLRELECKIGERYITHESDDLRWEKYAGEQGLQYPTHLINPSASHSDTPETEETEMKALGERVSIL
The settings on record: at 0.1 µM.

Experiment [9] addresses T2, Serine/threonine-protein kinase D1 (Homo sapiens). The conditions noted are these: at 1 µM.
For experiment [10], the target named is T3, Serine/threonine-protein kinase D2 (Homo sapiens) (UniProt Q9BZL6).
T3 sequence (whole entry): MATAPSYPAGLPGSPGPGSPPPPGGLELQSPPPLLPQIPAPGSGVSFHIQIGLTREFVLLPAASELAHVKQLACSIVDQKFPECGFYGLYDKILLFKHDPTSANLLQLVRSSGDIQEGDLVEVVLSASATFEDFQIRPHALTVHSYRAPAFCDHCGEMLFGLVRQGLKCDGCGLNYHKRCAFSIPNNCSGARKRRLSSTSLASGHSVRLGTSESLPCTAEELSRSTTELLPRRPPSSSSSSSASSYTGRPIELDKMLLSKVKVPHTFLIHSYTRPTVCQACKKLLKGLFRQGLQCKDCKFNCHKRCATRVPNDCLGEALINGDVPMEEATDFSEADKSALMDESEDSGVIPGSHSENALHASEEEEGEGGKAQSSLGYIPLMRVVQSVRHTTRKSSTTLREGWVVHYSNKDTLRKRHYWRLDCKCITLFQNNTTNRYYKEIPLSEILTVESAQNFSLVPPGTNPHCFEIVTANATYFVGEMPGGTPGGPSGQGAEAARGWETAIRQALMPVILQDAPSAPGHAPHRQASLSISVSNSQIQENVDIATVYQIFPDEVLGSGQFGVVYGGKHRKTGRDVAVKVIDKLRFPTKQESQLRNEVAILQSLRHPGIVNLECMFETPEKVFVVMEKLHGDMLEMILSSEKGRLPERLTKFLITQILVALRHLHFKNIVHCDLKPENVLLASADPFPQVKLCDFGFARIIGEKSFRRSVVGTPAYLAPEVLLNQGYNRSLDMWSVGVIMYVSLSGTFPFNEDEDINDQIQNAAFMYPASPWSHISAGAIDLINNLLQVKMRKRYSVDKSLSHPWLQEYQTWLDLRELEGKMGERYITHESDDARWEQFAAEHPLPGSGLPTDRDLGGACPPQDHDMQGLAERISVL
The settings on record: at 0.1 µM.

For experiment [11], the target named is T3, Serine/threonine-protein kinase D2 (Homo sapiens). The conditions noted are these: at 1 µM.
Experiment [12] concerns the target T4, Serine/threonine-protein kinase D3 (Homo sapiens) (UniProt O94806).
T4 sequence (whole entry): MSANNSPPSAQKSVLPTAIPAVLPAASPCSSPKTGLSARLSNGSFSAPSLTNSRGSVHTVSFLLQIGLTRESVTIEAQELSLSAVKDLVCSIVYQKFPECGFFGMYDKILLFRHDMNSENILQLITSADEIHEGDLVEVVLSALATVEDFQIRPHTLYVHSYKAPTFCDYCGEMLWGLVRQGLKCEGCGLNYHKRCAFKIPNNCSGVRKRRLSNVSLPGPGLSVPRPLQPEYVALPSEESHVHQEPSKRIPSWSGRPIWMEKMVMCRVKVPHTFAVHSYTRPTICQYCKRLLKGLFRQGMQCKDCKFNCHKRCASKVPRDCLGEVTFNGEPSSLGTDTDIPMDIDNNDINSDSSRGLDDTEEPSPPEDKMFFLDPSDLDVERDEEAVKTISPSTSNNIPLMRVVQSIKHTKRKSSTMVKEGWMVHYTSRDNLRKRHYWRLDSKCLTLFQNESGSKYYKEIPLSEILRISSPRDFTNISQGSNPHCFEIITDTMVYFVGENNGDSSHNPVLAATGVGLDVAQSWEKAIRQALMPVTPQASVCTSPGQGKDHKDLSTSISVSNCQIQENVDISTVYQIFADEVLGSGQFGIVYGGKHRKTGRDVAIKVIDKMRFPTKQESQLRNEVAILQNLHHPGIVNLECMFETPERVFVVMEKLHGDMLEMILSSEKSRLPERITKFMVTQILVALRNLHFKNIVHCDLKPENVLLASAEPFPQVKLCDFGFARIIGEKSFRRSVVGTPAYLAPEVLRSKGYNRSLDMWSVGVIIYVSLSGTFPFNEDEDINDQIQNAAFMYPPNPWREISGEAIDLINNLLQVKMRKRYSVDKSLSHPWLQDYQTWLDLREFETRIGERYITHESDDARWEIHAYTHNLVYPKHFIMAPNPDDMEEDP
The conditions noted are these: at 0.1 µM.

Experiment [13] addresses T4, Serine/threonine-protein kinase D3 (Homo sapiens). The conditions noted are these: at 1 µM.
The target in experiment [14] is T5, cGMP-dependent protein kinase 1 (Homo sapiens) (UniProt Q13976).
T5 sequence (whole entry): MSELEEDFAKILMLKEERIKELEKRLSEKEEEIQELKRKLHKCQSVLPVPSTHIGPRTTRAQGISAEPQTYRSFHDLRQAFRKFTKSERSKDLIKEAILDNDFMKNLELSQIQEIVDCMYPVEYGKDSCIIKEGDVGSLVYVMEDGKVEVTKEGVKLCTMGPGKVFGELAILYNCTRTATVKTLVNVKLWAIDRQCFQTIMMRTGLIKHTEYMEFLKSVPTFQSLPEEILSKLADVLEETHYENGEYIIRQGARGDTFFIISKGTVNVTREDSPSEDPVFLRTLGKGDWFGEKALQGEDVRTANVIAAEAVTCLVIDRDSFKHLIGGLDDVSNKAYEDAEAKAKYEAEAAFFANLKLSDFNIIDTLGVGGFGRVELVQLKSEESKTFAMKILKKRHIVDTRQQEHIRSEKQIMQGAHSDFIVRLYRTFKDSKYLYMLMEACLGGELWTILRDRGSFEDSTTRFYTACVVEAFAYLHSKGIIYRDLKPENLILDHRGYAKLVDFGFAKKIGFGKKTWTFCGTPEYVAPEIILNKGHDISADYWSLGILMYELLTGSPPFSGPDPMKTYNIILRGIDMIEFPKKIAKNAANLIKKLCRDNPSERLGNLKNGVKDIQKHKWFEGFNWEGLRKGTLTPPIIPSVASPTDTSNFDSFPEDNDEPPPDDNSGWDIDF
The conditions noted are these: at 0.1 µM.

Experiment [15] deals with T5, cGMP-dependent protein kinase 1 (Homo sapiens). The settings on record: at 1 µM.
The target in experiment [16] is T6, cGMP-dependent protein kinase 2 (Homo sapiens) (UniProt Q13237).
T6 sequence (whole entry): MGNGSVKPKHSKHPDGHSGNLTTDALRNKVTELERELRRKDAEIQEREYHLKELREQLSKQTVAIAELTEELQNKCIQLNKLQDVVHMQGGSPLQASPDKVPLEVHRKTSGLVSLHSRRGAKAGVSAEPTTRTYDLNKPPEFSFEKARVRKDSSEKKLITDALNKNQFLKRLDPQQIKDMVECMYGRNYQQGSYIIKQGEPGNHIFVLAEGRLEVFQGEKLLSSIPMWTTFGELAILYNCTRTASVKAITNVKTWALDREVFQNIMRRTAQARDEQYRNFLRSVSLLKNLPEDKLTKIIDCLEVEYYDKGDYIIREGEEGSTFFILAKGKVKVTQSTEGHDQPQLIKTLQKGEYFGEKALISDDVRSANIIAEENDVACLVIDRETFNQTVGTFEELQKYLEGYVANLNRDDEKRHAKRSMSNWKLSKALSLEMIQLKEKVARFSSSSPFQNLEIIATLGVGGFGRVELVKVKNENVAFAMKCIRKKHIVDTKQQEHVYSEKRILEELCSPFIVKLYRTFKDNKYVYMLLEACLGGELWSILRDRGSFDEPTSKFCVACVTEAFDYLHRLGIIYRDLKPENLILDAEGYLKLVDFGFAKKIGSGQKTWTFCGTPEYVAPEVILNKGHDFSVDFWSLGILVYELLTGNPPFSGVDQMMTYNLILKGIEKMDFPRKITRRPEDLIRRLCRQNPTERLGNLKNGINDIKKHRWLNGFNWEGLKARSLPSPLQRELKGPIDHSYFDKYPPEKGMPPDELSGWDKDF
The conditions noted are these: at 0.1 µM.

Experiment [17] concerns the target T6, cGMP-dependent protein kinase 2 (Homo sapiens). The settings on record: at 1 µM.
Experiment [18] has as its target T7, cAMP-dependent protein kinase catalytic subunit PRKX (Homo sapiens) (UniProt P51817).
T7 sequence (whole entry): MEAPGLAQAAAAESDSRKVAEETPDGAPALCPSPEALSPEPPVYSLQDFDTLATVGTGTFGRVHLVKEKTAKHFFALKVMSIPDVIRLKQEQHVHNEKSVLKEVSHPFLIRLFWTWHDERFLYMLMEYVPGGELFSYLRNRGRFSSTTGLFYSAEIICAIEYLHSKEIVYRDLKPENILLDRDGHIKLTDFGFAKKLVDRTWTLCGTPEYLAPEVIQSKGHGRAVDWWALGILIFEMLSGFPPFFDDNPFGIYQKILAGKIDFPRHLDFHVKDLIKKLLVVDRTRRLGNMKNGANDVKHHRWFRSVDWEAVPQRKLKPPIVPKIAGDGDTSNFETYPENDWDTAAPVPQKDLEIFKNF
The settings on record: at 0.1 µM.

Experiment [19] deals with T7, cAMP-dependent protein kinase catalytic subunit PRKX (Homo sapiens). The conditions noted are these: at 1 µM.
Experiment [20] deals with Rho-associated protein kinase 1 (Homo sapiens) (UniProt Q13464). The settings on record: at 0.1 µM.
Chain of Rho-associated protein kinase 1 (Homo sapiens) (Q13464 2-1354 limits assumed): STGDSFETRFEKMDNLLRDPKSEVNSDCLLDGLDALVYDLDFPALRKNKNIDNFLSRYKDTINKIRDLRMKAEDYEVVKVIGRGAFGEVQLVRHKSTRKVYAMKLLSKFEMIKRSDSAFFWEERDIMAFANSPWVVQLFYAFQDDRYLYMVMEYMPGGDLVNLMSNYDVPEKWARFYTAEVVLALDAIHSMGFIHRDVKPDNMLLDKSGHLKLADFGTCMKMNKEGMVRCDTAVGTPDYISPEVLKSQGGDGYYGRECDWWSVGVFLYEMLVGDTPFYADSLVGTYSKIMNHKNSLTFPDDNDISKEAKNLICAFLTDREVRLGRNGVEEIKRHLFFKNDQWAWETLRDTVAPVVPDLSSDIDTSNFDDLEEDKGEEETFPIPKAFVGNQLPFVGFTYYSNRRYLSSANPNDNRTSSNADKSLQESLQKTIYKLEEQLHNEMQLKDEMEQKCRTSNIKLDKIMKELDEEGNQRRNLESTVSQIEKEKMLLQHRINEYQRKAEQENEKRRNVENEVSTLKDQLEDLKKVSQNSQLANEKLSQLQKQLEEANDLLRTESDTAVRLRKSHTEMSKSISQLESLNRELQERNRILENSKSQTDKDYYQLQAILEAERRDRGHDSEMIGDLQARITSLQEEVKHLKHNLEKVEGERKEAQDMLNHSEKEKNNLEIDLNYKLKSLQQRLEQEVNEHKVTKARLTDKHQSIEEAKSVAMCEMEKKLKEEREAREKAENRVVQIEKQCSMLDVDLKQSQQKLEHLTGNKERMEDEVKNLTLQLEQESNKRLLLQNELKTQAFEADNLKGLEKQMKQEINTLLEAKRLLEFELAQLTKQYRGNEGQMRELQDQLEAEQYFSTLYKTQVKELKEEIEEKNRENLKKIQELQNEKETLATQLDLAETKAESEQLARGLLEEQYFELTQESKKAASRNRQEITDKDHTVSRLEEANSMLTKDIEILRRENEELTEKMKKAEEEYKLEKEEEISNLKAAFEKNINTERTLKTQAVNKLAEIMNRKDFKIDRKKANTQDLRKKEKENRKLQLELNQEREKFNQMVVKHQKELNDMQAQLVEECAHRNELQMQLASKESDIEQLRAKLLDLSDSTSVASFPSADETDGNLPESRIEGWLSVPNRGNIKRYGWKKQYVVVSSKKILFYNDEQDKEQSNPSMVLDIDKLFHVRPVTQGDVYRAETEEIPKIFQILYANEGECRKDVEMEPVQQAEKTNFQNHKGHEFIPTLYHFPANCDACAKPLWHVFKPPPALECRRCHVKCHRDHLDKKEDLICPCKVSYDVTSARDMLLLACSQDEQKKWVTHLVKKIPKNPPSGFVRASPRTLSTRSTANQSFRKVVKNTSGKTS

Chain of Protein kinase C theta type (Homo sapiens) (Q04759 whole entry, looked up): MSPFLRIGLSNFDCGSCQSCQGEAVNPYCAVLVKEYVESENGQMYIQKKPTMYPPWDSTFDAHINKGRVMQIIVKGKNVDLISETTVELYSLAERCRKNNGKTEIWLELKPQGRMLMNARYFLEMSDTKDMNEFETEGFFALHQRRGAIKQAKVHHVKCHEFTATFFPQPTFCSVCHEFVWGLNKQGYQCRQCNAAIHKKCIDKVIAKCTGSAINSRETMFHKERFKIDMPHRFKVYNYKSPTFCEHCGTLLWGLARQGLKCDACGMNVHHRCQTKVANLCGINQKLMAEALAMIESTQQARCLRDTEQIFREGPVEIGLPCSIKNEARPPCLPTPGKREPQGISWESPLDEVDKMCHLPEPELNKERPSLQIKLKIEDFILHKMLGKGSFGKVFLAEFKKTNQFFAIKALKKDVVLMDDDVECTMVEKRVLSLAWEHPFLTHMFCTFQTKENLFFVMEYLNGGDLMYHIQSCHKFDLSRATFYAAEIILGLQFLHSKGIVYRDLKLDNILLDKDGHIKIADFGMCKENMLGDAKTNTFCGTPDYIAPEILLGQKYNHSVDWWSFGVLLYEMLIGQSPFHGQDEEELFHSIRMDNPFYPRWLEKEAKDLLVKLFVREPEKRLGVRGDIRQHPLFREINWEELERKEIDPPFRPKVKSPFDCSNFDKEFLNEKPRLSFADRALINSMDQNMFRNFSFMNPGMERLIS
Chain of Protein kinase C beta type (Homo sapiens) (P05771 2-671 limits assumed): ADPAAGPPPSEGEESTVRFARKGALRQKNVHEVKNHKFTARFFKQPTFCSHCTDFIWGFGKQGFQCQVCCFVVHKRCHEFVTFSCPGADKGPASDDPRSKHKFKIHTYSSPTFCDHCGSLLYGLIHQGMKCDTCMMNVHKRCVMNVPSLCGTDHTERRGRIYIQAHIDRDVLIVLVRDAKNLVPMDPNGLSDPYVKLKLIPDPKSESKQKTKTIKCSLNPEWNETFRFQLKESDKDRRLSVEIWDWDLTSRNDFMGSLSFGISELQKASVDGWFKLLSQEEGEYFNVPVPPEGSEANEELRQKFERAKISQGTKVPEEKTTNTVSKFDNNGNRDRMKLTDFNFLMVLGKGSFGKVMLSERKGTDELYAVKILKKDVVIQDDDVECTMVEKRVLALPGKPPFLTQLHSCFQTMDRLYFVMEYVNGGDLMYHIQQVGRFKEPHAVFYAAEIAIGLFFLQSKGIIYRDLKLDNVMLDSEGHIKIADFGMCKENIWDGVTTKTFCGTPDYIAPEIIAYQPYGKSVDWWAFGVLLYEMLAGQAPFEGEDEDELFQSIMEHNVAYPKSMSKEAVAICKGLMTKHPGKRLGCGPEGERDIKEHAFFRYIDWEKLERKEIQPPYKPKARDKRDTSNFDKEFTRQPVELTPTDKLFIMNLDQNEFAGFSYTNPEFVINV

Consider `CC(C)COC(=O)c1ccc2c(c1)/C(=C/Nc1ccc(S(N)(=O)=O)cc1)C(=O)N2`, for which the inhibition in experiment [1] is 9.06%; in experiment [2] it was -0.44%; in [3], 1.73%; in experiment [4] it was 2.36%; in experiment [5] it was 7.78%; in experiment [6], 3.37%. Besides, the inhibition was found to be 6.47% in experiment [7]; 4.18% in experiment [8]; 56% in experiment [9]; 4.41% in [10]; 62.1% in experiment [11]; 1.74% in [12]. Further, the inhibition in experiment [13] worked out at 46.3%; in experiment [14], 4.93%; in experiment [15] it was 14.3%; in experiment [16] it was 11%; in experiment [17] it was 54.4%; in experiment [18] it was 6.36%. Besides, the inhibition in experiment [19] amounted to 13.5%; in experiment [20], 4.52%.
